Among the test systems are NCI-H23 lung; NCI-H226 lung; NCI-H322M lung; HOP-62 NSCLC; NCI-H460 lung; HOP-92 NSCLC; NCI-H522 lung; A549/ATCC NSCLC; 786-0 renal; COLO 205 colon; DU-145 prostate; K-562 leukemia; MALME-3M melanoma; MDA-MB-231 breast; RXF 393 renal; SF-268 CNS; SF-295 CNS; SF-539 CNS; UACC-257 melanoma; M14 melanoma.
Holding throughout (test): NCI-60 one-dose screen, 48 h (100 = growth as untreated, 0 = no growth, -100 = all killed)
Holding throughout (conditions): 10 µM

Structures are written as SMILES. Compounds without any hit were thinned out: in the full panel of roughly 83,000, 20% have a hit.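 In brief: 96-well plates, 48 h treatment, single concentration, percent growth endpoint.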 Values without a mark were called inactive. The source made the active and inactive calls. Rule for the calls: active = growth percent below 10; inactive = the rest.

For `CN1/C(=C\C(I)C(I)C2=[N+](C)c3ccccc3C2(C)C)C(C)(C)c2ccccc21` (stereo not given), the growth in the test with NCI-H23 lung was 3.16% (active); in the test on NCI-H226 lung, 16.5%; in the test on NCI-H322M lung, 20.9%; in the test on HOP-62 NSCLC, 5.15% (active); in the test with NCI-H460 lung it was 4.27% (active); in the test on HOP-92 NSCLC, -25.7% (active). Moreover, the growth was -14.1% (active) in the test on NCI-H522 lung; 11.3% in the test on A549/ATCC NSCLC; 23.2% in the test with 786-0 renal; -20.6% (active) with COLO 205 colon; 25.2% in the test with DU-145 prostate; 7.4% (active) with K-562 leukemia. The growth in the test with MALME-3M melanoma was 10.9%; with MDA-MB-231 breast, 12.2%; with RXF 393 renal, 36.3%; in the test with SF-268 CNS it was 24%; in the test with SF-295 CNS it was -18.2% (active); with SF-539 CNS, 18.6%. Besides, the results for the growth in the test on UACC-257 melanoma and in the test with M14 melanoma were -11.8% (active) and 20.3%, respectively.
For `COc1cc(-c2c(C#N)c(N)n3c(nc4ccccc43)c2C#N)cc(Br)c1OC`, the growth is 59.2% in the test on NCI-H23 lung; 27.8% with NCI-H226 lung; 70.9% in the test with NCI-H322M lung; 74.5% with HOP-62 NSCLC; 28.4% with NCI-H460 lung; -20.7% (active) in the test on HOP-92 NSCLC. Moreover, the growth in the test on NCI-H522 lung was 39.8%; in the test on A549/ATCC NSCLC it was 4.73% (active); with 786-0 renal, 22.2%; in the test on COLO 205 colon it was 55.1%; with DU-145 prostate, 39.1%; in the test with K-562 leukemia it was 54.6%. In addition, the growth in the test with MALME-3M melanoma is 7.41% (active); with MDA-MB-231 breast, 12.6%; with RXF 393 renal, -9.32% (active); in the test with SF-268 CNS, 64%; in the test on SF-295 CNS it was 66%; in the test with SF-539 CNS, 41.2%. Moreover, the growth in the test on UACC-257 melanoma was 54%; in the test with M14 melanoma, 76%.
Consider `COc1ccc(-c2nsc3c2NC(=O)CC3c2cccc(Cl)c2)cc1` (stereo not given), for which the growth is 46.9% with NCI-H23 lung; 75% in the test with NCI-H226 lung; 36% with NCI-H322M lung; 27.8% in the test with HOP-62 NSCLC; 13.3% in the test with NCI-H460 lung; -2.09% (active) in the test on HOP-92 NSCLC. Also, the growth with NCI-H522 lung is -6.59% (active); in the test on A549/ATCC NSCLC it was 30.2%; with 786-0 renal it was 46.4%; in the test on COLO 205 colon it was -40.6% (active); with DU-145 prostate it was 23.7%; with K-562 leukemia, 10.4%. Besides, the growth with MALME-3M melanoma was 26.2%; with MDA-MB-231 breast, 51.6%; in the test on RXF 393 renal, -1.29% (active); in the test on SF-268 CNS, 57.2%; with SF-295 CNS it was 5.03% (active); with SF-539 CNS it was -14.1% (active). Further, the growth in the test on UACC-257 melanoma is 45%; in the test with M14 melanoma it was 19.2%.
As for `Oc1ccccc1-c1nnc(Cn2c(Cc3cccc4ccccc34)nc3ccccc32)o1`, the growth in the test with NCI-H23 lung is 90.8%; in the test with NCI-H226 lung, 93.1%; in the test with NCI-H322M lung, 84.4%; in the test with HOP-62 NSCLC, 87.6%; with NCI-H460 lung, 108%; with HOP-92 NSCLC, 78.3%. Moreover, the growth in the test with NCI-H522 lung was 92.2%; in the test with A549/ATCC NSCLC it was 100%; with 786-0 renal it was 103%; in the test on COLO 205 colon, 110%; in the test with DU-145 prostate it was 106%; with K-562 leukemia, 98.6%. In addition, the growth with MALME-3M melanoma was 87.1%; in the test on MDA-MB-231 breast, 101%; with RXF 393 renal it was 108%; with SF-268 CNS, 96.6%; in the test on SF-295 CNS it was 93.9%; in the test with SF-539 CNS, 97.9%. The growth in the test on UACC-257 melanoma was 100%; with M14 melanoma it was 96.9%.
For the molecule `O=C1/C(=C/c2ccc(O)cc2)Cc2ccc(Cl)cc21`, the growth with NCI-H23 lung was 69.5%; in the test with NCI-H226 lung, 68.1%; in the test with NCI-H322M lung, 84.9%; in the test with HOP-62 NSCLC, 95.3%; in the test on NCI-H460 lung it was 84.4%; in the test on HOP-92 NSCLC it was 77.3%. Moreover, the growth is -38.8% (active) in the test with NCI-H522 lung; 85.9% in the test with A549/ATCC NSCLC; 92.2% in the test on 786-0 renal; 120% with COLO 205 colon; 111% in the test on DU-145 prostate; 81.8% with K-562 leukemia. For the same molecule, the growth with MALME-3M melanoma is 106%; with MDA-MB-231 breast it was 61.5%; in the test on RXF 393 renal, 59.7%; in the test on SF-268 CNS, 95.9%; in the test with SF-295 CNS it was 92.3%; in the test with SF-539 CNS, 82.6%. Further, the figures for the growth in the test with UACC-257 melanoma and in the test with M14 melanoma were 86% and 82.5%, respectively.
Take `O=C(O)CCCN1C(=O)NC2(C1=O)c1ccccc1-c1ccccc12`: the growth in the test with NCI-H23 lung is 93.2%; in the test on NCI-H226 lung, 91.1%; with NCI-H322M lung it was 101%; in the test on HOP-62 NSCLC it was 102%; in the test on NCI-H460 lung it was 105%; with HOP-92 NSCLC, 88.5%. Besides, the growth in the test with NCI-H522 lung is 80.4%; in the test on A549/ATCC NSCLC, 90.2%; in the test with 786-0 renal, 95.2%; in the test on COLO 205 colon, 108%; in the test on DU-145 prostate, 105%; with K-562 leukemia, 99%. For the same molecule, the growth in the test with MALME-3M melanoma was 97.3%; in the test with MDA-MB-231 breast, 107%; in the test on RXF 393 renal, 101%; in the test on SF-268 CNS it was 95.3%; in the test with SF-295 CNS it was 95.2%; with SF-539 CNS, 99.7%. Also, the growth in the test on UACC-257 melanoma is 91.2%; with M14 melanoma, 103%.
Turning to `NC1CCC(Nc2nc(NCc3ccc(-c4ccco4)nc3)c3ncn(C4CCCC4)c3n2)CC1` (stereo not given), the growth in the test with NCI-H23 lung is -18.1% (active); with NCI-H226 lung, -18.6% (active); in the test with NCI-H322M lung it was 21.4%; with HOP-62 NSCLC, -17.1% (active); with NCI-H460 lung, 4.97% (active); with HOP-92 NSCLC, -16.3% (active). For the same molecule, the growth in the test on NCI-H522 lung was -70.6% (active); with A549/ATCC NSCLC, 3.69% (active); with 786-0 renal, 8.51% (active); in the test on COLO 205 colon, -62.7% (active); with DU-145 prostate it was 6.46% (active); in the test on K-562 leukemia, 2.46% (active). Moreover, the growth was -40.6% (active) with MALME-3M melanoma; 3.81% (active) in the test on MDA-MB-231 breast; -50.5% (active) in the test with RXF 393 renal; 0.711% (active) in the test on SF-268 CNS; 0.17% (active) with SF-295 CNS; -25.7% (active) in the test with SF-539 CNS. The growth in the test on UACC-257 melanoma was -8.84% (active); in the test on M14 melanoma, -23.5% (active).
Regarding `CCCc1c(CC)c(=N)c2ccccc2n1C`, the growth was 88% with NCI-H23 lung; 83.2% in the test with NCI-H226 lung; 71% with NCI-H322M lung; 68.2% in the test with HOP-62 NSCLC; 65.9% in the test on NCI-H460 lung; 76.1% with HOP-92 NSCLC. Moreover, the growth with NCI-H522 lung is 73.6%; with A549/ATCC NSCLC, 50.4%; with 786-0 renal, 41%; with COLO 205 colon, -18.5% (active); in the test with DU-145 prostate it was 62%; in the test with K-562 leukemia, -3.78% (active). Also, the growth in the test with MALME-3M melanoma was -88.7% (active); with MDA-MB-231 breast it was 43.1%; in the test with RXF 393 renal, 8.09% (active); in the test with SF-268 CNS it was 79.5%; in the test on SF-295 CNS, -51.9% (active); in the test on SF-539 CNS, 68.1%. The figures for the growth with UACC-257 melanoma and in the test with M14 melanoma were -64.1% (active) and -61.6% (active), respectively.

The values above are taken from PubChem BioAssay (NCI).
